KAT2A inh – GCN5L2 (KAT2A) acetyltransferase inhibition; AID 504327; 390,000 tested, 0.21% active; Potency, µM (titrated, usually from 58.9 µM), inactives show at the highest dose activity change, negative = inhibition, hits mostly inhibitors; GCN5L2 HAT assay, ThioGlo1 CoA-SH fluorescence
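Preincubate 20nM GCN5L2 with compound 15 min, RT → add 50uM ThioGlo1 + 75uM H3(1-25) + 70uM acetyl-CoA → read fluorescence 0 and 20 min. Primary qHTS; fluorescent artifacts likely.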
DT40 TDP1 no CPT – qHTS for Inhibitors of human tyrosyl-DNA phosphodiesterase 1 (TDP1): qHTS in cells in absence of CPT. DT40 Tdp1-/- hTDP1 cells, no CPT, ATP luminescence, 48 h. Potency, µM (titrated, usually from 46.2 µM), inactives show at the top dose activity change, negative = growth inhibition, usual class: inhibitors. 420,000 tested, 15% active; also: nearly all actives have a fitted effect of over 55% in size
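A cellular qHTS used chicken DT40 cells lacking endogenous Tdp1 but carrying stably transfected human TDP1. Compounds were applied without camptothecin, and cell growth kinetics were judged by ATP-dependent luminescence after ≥48 hr.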
VDR inhibitor – inhibitors of human vitamin D receptor | P11473 | Potency, µM, for inactives: max response, negative = inhibition, most hits filed as inhibitors | VDR-SRC2-3 peptide fluorescence polarization, 2 h | 400,000 tested, 0.93% active
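Fluorescence polarization assay of small-molecule disruption of VDR binding to coregulator peptide SRC2-3. Compounds and controls pin-transferred, then read after 2 h incubation at ambient room temperature.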
PLK1 PBD inh – PLK1 (human) polo-box domain binding inhibition; Plk1 PBD binding of FITC phosphopeptide, fluorescence polarization; Potency, µM, inactives show max response, negative = inhibition, most hits filed as inhibitors; 360,000 tested, 2.8% active; AID 720504; also: series mostly up to about 57 µM; nearly all actives have a fitted effect of over 65% in size
Target sequence (P53350 whole entry, looked up, the tested form may be a part): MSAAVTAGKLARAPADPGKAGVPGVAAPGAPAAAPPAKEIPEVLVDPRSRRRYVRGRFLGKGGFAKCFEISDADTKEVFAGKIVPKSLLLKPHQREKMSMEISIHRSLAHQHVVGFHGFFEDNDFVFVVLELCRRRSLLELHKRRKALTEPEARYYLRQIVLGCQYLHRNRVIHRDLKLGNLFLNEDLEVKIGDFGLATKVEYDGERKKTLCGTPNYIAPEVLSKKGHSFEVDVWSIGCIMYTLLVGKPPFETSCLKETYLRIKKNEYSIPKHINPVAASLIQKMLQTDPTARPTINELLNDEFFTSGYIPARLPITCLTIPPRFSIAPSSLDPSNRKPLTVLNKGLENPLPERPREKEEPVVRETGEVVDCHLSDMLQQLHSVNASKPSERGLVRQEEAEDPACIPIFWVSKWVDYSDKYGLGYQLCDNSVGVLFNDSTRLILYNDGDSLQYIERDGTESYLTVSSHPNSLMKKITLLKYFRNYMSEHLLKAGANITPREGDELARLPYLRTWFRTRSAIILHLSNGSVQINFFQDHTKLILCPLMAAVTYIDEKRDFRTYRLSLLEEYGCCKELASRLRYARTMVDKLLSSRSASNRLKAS
TDP1 inh – TDP1 (human) enzyme inhibition; Q9NUW8; recombinant TDP1, AlphaScreen DNA substrate cleavage; 350,000 tested, 0.28% active; Potency, µM (series often up to 130 µM), inactives show top-dose activity change, negative = inhibition, most hits filed as inhibitors; also: nearly all actives have a fitted effect of over 40% in size
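Recombinant human Tdp1 (E. coli-expressed, 1 nM final) preincubated with compounds 15 min at room temperature, then 5'-biotin/3'-phosphotyrosine-FITC DNA substrate (15 nM final) added for 5 min. AlphaScreen beads (10 ug/ml final) added 10 min; cleavage lowers signal.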
DT40 TDP1 CPT – DT40-hTDP1 cell growth loss with CPT | chicken DT40 Tdp1-/-;hTDP1 cells + 20 nM CPT, ATP luminescence, 48 h | Potency, µM (doses to about 46.2 µM), inactives show at the top dose activity change, negative = growth inhibition, hits mostly inhibitors | 420,000 tested, 12% active; also: nearly all actives have a fitted effect of over 55% in size
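Chicken DT40 Tdp1-/- cells stably complemented with human TDP1 were seeded at 400 cells/well in medium containing 20 nM camptothecin, exposed to pin-transferred compounds, and grown at 37 °C for at least 48 hr. Viability was read as ATP luminescence.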
Active calls of the source: *; [ ] = remark or other dose. Compounds with a hit are over-represented: about 18% of the library has one in this group of screens. Calls follow the shape of the dose curve; as a rule, active = well fitted curve in the direction sought with a large enough effect; inconclusive = small, poorly fitted or top-dose-only effect, or another doubt; inactive = no such curve, though single readings can be large; an effect the other way counts as inactive or inconclusive. % is scaled to controls: 0 for no effect and ±100 for the full control effect; potency is read from the fitted curve at half-maximal effect.

COCc1c(C(=O)N2CC3CCC2C3)cnn1-c1nccc(-c2ccccc2OC)n1 (configuration not stated) was read as DT40 TDP1 no CPT -18.2% and DT40 TDP1 CPT 3.8%[9.04 µM].
O=C1c2ccccc2-c2cccnc21 was read as KAT2A inh -1.5%, DT40 TDP1 no CPT -3.9%, VDR inhibitor 6.7%, PLK1 PBD inh -11.2% and DT40 TDP1 CPT -3.8%.
For Cc1cc(C)c(S(=O)(=O)N2CCCCC2CCNC(=O)C(=O)NC2CC2)c(C)c1 (configuration not stated) the results were KAT2A inh inconclusive, DT40 TDP1 no CPT -26.4%, VDR inhibitor inconclusive, PLK1 PBD inh -4.5% and DT40 TDP1 CPT -13.0%.
`COc1ccc(-c2cc3c(o2)CCCC3OCCN2CCOCC2)cc1` (configuration not stated) gave DT40 TDP1 no CPT inconclusive, PLK1 PBD inh -4.8% and DT40 TDP1 CPT inconclusive.
For Cc1ccc(S(=O)(=O)N2[C@@H](CCO)OC[C@H]2C(C)C)cc1 the results were DT40 TDP1 no CPT inconclusive, PLK1 PBD inh -8.7% and DT40 TDP1 CPT -3.3%.
`CCOc1ccccc1NC(=O)c1cccc2c1C(=O)N(C1CCCCC1)C2` gave KAT2A inh -7.7%, DT40 TDP1 no CPT 13µM*, VDR inhibitor -11.8%, PLK1 PBD inh -13.1%, TDP1 inh 1.2% and DT40 TDP1 CPT inconclusive.
Screening CN(C)C(CNC(=O)c1cc(S(=O)(=O)N(C)c2ccc(F)cc2)ccc1Cl)c1cccs1 (configuration not stated) returned DT40 TDP1 no CPT 5.8µM*, VDR inhibitor -14.7%, PLK1 PBD inh 3.4% and DT40 TDP1 CPT 5.8µM*.
CC(=O)N/N=C/c1ccc([N+](=O)[O-])o1 was read as KAT2A inh -14.8%, DT40 TDP1 no CPT 21.1µM*, VDR inhibitor -22.1% and DT40 TDP1 CPT inconclusive.
O=C(Nc1nc(-c2ccc([N+](=O)[O-])cc2)cs1)C1=COCCO1 was read as DT40 TDP1 no CPT 9.2µM*, PLK1 PBD inh -1.4% and DT40 TDP1 CPT -24.5%.
`CCOC(=O)[C@]12CCC=C1N(Cc1ccccc1)C(=O)[C@H](CC(=O)NCCc1ccccc1OC)C2` gave DT40 TDP1 no CPT inconclusive, PLK1 PBD inh -2.1% and DT40 TDP1 CPT inconclusive.
COc1ccccc1NS(=O)(=O)c1cc(-c2cc(C)no2)ccc1OC was read as KAT2A inh -10.3%, DT40 TDP1 no CPT -14.3%, VDR inhibitor -1.8%, PLK1 PBD inh -3.9%, TDP1 inh 6.2% and DT40 TDP1 CPT -13.2%.
`OCC1O[C@H](OC2C(CO)O[C@@](O)(CO)C2O)C(O)C(O)C1O` (some centres not stated) gave KAT2A inh 10.3%, VDR inhibitor 5.9% and TDP1 inh -9.6%[56.1 µM].
`Cc1ccc(OCCn2cc(/C=N/NC(=O)c3ccncc3)c3ccccc32)cc1` gave KAT2A inh -1.4%, DT40 TDP1 no CPT 23.1µM*, VDR inhibitor 8.4%, PLK1 PBD inh 15µM*, TDP1 inh 6.8% and DT40 TDP1 CPT inconclusive.
`Cc1ccc2c(c1)sc1nc(=O)ccn12` gave KAT2A inh 3.6%, DT40 TDP1 no CPT inconclusive, VDR inhibitor -27.2%, PLK1 PBD inh 15µM* and DT40 TDP1 CPT inconclusive.
For Cc1ccc(-c2nc3ccccc3o2)cc1NC(=O)C(C)Oc1ccccc1 (configuration not stated) the results were DT40 TDP1 no CPT -14.2% and DT40 TDP1 CPT 1.2%.
Screening Cc1nc(CSc2nsc(C)c2C#N)cs1 returned KAT2A inh -2.5%, DT40 TDP1 no CPT -8.8%, VDR inhibitor -9.8%, PLK1 PBD inh -12.4%, TDP1 inh 2.7% and DT40 TDP1 CPT 0.8%.
COc1cc(C(C)=O)ccc1OC(=O)N1CCOCC1 was read as DT40 TDP1 no CPT -19.9%, PLK1 PBD inh -16.7% and DT40 TDP1 CPT -16.0%.
For COc1cc(NC(=O)c2ccccc2)c(OC)cc1NC(=O)CN1C(=O)N(C)C2(CCCCC2)C1=O the results were KAT2A inh -3.9%, DT40 TDP1 no CPT -13.0%, VDR inhibitor -2.6%, PLK1 PBD inh -6.4%, TDP1 inh 2.0% and DT40 TDP1 CPT inconclusive.
CCN1C=C(C(=O)OC)C(c2cccc(C)c2)C(C(=O)OC)=C1 was read as KAT2A inh -19.9%, DT40 TDP1 no CPT inconclusive, VDR inhibitor 12.4%, PLK1 PBD inh -15.2%, TDP1 inh -2.0% and DT40 TDP1 CPT -25.2%.
`Cc1ccc(NS(=O)(=O)c2ccc3c(c2)CCCN3C(=O)C2CCC2)cc1Cl` gave KAT2A inh -3.4%, DT40 TDP1 no CPT 23.1µM*, VDR inhibitor -7.8%, TDP1 inh 2.2% and DT40 TDP1 CPT inconclusive.
Screening O=C(NC1CCCCC1)c1cc2nc(-c3ccco3)cc(C(F)(F)F)n2n1 returned KAT2A inh inconclusive, DT40 TDP1 no CPT 18.4µM*, VDR inhibitor 1.3%, PLK1 PBD inh -7.0%, TDP1 inh 4.5% and DT40 TDP1 CPT 20.6µM*.
Screening CCOC(=O)N/N=C/c1cn(CCCOc2ccc(C)cc2)c2ccccc12 returned KAT2A inh -1.9%, DT40 TDP1 no CPT 20.6µM*, VDR inhibitor -3.0%, PLK1 PBD inh -6.1%, TDP1 inh -8.0% and DT40 TDP1 CPT inconclusive.
Cc1cc(C)c(NC(=O)Cn2nnc3sc4c(c3c2=O)CCC(C(C)(C)C)C4)c(C)c1 (configuration not stated) was read as KAT2A inh -4.1%, DT40 TDP1 no CPT 20.6µM*, VDR inhibitor -5.3%, TDP1 inh 2.3% and DT40 TDP1 CPT 14.6µM*.
For Cc1cccc(-c2cc3nc(C)cc(NCCCn4ccnc4)n3n2)c1 the results were KAT2A inh 3.5%, DT40 TDP1 no CPT 23.1µM*, VDR inhibitor 3.2%, PLK1 PBD inh 23.8µM*, TDP1 inh 9.3% and DT40 TDP1 CPT inconclusive.

Screens (PubChem BioAssay)
